Tg IFNy HTS – inhibitors of Toxoplasma gondii growth with IFN-gamma; Toxoplasma gondii growth in IFN-gamma-treated host cells; active compounds read low; activity change, negative = inhibition, % (test concentration not listed); actives 3.8% (n = 69,000); AID 1259416; in the data active = activity change below about -70%, passing the limit was not always enough;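 note: host cells are HeLa cells infected with Toxoplasma gondii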
A number is an active result; n = inactive; ! = not active in a repeat. Only a selection was taken, and hits are over-represented in it overall.

SMILES	Tg IFNy HTS
Fc1ccc(CNC(=S)NC(Cc2ccccc2)c2ccccc2)cc1 (centres undefined)	-93.9
CN1CCN(c2ccc3ccc(C(=O)Nc4cccc(F)c4)cn23)CC1	n
Fc1ccc(C2(c3noc(CCc4nc(Cl)n[nH]4)n3)CCOC2)cc1 (centres undefined)	n
Cc1c(NCc2cccnc2)cccc1C(=O)N1C[C@@H](C)O[C@@H](C)C1	-83
Cc1ccc(CSC2=Nc3ccccc3C3=NC(CCC(=O)NCc4ccc5c(c4)OCO5)C(=O)N23)c(C)c1 (centres undefined)	n
COc1ccc(C)cc1NC(=O)c1c(O)c2cccnc2[nH]c1=O	n
O=C(c1cccs1)N1N=C(c2ccc(Cl)cc2)CC1(O)C(F)(F)F (centres undefined)	-97
CN(C)Cc1nc2c(o1)CN(Cc1cccc(C#N)c1)C2	n
Cc1cc(C(=O)N2C[C@@H]3COC[C@@]3(COc3ccccn3)C2)c(C)o1	n
Oc1ccc(Cl)c2cccnc12	n
COc1cc(-c2ccc(C(C)N3CCOCC3)cc2)cc2cc(C(=O)O)oc12 (centres undefined)	n
O=S1(=O)CCN(Cc2ccc(NS(=O)(=O)c3ccc(Cl)cc3)cc2)CC1	-92.1
COc1ccc2[nH]nc(C(=O)N3C[C@H]4CC=C(C)C[C@H]4C3)c2c1	n
CC1CCN(S(=O)(=O)c2ccc3c(c2)CCC(=O)N3CC(=O)NC(C)C)CC1	n
CCc1nc(OCC(=O)NCc2ccc3c(c2)OCO3)c2ccccc2n1	n
Cc1ccc(Nc2nc(C(=O)NC3CCCCCC3)nc3ccccc23)cc1	-75
COc1cc2c(Nc3ccc(NC(=O)c4ccccc4)cc3)ncnc2cc1OCCCN1CCOCC1	-76!
CCCC(=O)N1CCCN(c2nc(N)c3cc(OC)c(OC)cc3n2)CC1	n
N#C/C(=C\c1ccc(O)c(O)c1)C(=O)NC1CCC(CC2CCC(NC(=O)/C(C#N)=C/c3ccc(O)c(O)c3)CC2)CC1 (centres undefined)	-79.9
Cc1nnnn1CCC(=O)N(CC#Cc1ccccc1)C1CCCC1	n
Cc1ccc(CNC(=O)c2nc(Nc3ccc(F)cc3)c3ccccc3n2)cc1	n
CN(C)C1CCN(C(=O)c2cc(-c3ccn(C4CCCC4)n3)n3ccccc23)CC1	n
NC(=O)N1Cc2nccn2CC(Cn2ncccc2=O)C1 (centres undefined)	n
N#Cc1c(N2C(=O)C3C4c5ccccc5C(c5ccccc54)C3C2=O)sc2c1CCC2 (centres undefined)	-78.8
CC(NC(=O)c1cc2n(n1)CCCN(C)C2)c1ccccc1C(F)(F)F (centres undefined)	n
SMILES	Tg IFNy HTS
COCCN(C)C[C@@H]1CCC[C@@H]2CN(c3ncccn3)C[C@H]21	n
CC1CCN(c2ncnc3c2cnn3CC(=O)Nc2ccc(OC(F)(F)F)cc2)CC1	n
CSc1cccc(NC(=S)N2CCCCC2CCN2CCOCC2)c1 (centres undefined)	n
C=CCN1CC[C@@]2(CN(Cc3cnn(C)c3)C[C@H]2c2ccccc2)C1=O	n
CCn1c(=O)c2c(nc(SCC(=O)NC(C)(C)C)n2C)n(C)c1=O	n
CCN(CC)CC1CCC2(COCCN(C(=O)c3cscn3)C2)O1 (centres undefined)	n
CN(C)CCN1CCC2(CC1)CC(NCc1cccs1)c1ccccc12 (centres undefined)	n
O=C(Oc1ccc(Cl)c2cccnc12)c1cccnc1	n
CNc1ncccc1[C@@H]1C[C@H](NC(=O)c2ccccc2)C[C@H](C(C)C)O1	n
O=C(Cc1ccc(CO)cc1)N1CC(Oc2ccccc2F)C1	n
CN(Cc1ccccn1)C(=O)[C@@H]1C[C@H]2CCN(c3ncccn3)C[C@@H]2O1	n
CCc1c(C)cc(C(=O)N2CCCC(O)(CN(C)C)C2)c(=O)n1C (centres undefined)	n
O=C(Nc1ccc2c(c1)ncn2-c1ccccc1)c1cccs1	-95.3
COc1cccc(-n2c(=O)c(C(=O)NCc3ccc(F)cc3F)c(O)c3cccnc32)c1	n
COc1ccc(CCNC(=O)c2nnn(Cc3nc(-c4ccc(C)cc4)oc3C)c2C)cc1OC	n
CO[C@H]1CN(C)C(=O)c2cc(NC(=O)c3cccc(F)c3)ccc2OC[C@@H](C)N(C)C[C@H]1C	n
Cn1c(C(=O)NCc2ccco2)cc2c1c1ccccc1n2CC1CC1	n
Cc1ccc(CN2CCc3ncnc(N4CCCC4)c3CC2)o1	n
Cc1cc(-c2cnc(N3CCOCC3)nc2C2CCN(CC3CCC=CO3)CC2)on1 (centres undefined)	n
COc1ccc(S(=O)(=O)Nc2ccc3c(c2)C(=O)N([C@@H](C)CO)C[C@H](C)[C@@H](CN(C)S(=O)(=O)c2ccc(Cl)cc2)OCCCC[C@H](C)O3)cc1	-130
C[C@@H]1CCCCO[C@@H](CN(C)S(=O)(=O)c2ccc(Cl)cc2)[C@@H](C)CN([C@@H](C)CO)C(=O)c2cc(NC(=O)Nc3ccc(C(F)(F)F)cc3)ccc2O1	n
O=C(Nc1cc(F)cc(F)c1)c1c(O)c2cccnc2n(-c2ccc(F)cc2)c1=O	n
Cn1ncc2c3ccccc3n(CC(=O)N3CCN(c4ncccn4)CC3)c2c1=O	n
CN1CCC2(c3ccccc3)CCN(C(=O)CO)CC12 (centres undefined)	n
Cn1c(=O)c2c(ncn2Cc2ccccc2Cl)n(C)c1=O	n
SMILES	Tg IFNy HTS
COc1ccccc1OCC(=O)O	n
Cc1ccc(N(C(=O)c2cnccn2)C(C(=O)NC2CCCCC2)c2sccc2C)cc1 (centres undefined)	n
O=C(Nc1ccccc1F)N1CCn2nnc(COc3cccnc3)c2C1	n
Cc1ccc(NC(=O)c2nnn(Cc3nc(-c4cccc(Cl)c4)oc3C)c2C)c(Cl)c1	n
CNC(=O)c1cc(-c2ccn[nH]2)ccc1Cl	n
COc1cccc(-c2cnc(N(C)C)nc2C2CCCN(C(=O)Cc3c(C)noc3C)C2)c1 (centres undefined)	n
Cc1noc(C)c1CN1CC2(CCN(C(=O)CO)C2)CC1=O (centres undefined)	n
COc1ccc2c(c1)C=C(CN1CCCC(CO)C1)CO2 (centres undefined)	n
Cc1cc(C)c(S(=O)(=O)N2CCC[C@@H]2C(=O)NCCc2csc(C)n2)c(C)c1	n
CCN1c2ccccc2-n2cccc2C12CCN(C(=O)Nc1cccc(Cl)c1C)CC2	n
Cc1cc(NC(=S)NC(=O)c2cccs2)ccc1-c1cc2ccccc2oc1=O	-80
Cc1cc(C)n(Cc2nc(-c3ccc(NC(=O)c4ccc(F)cc4)cc3)oc2C)n1	n
CC(=O)c1ccc(OCC(O)CN2CCN(C(c3ccccc3)c3ccccc3)CC2)cc1 (centres undefined)	n
Fc1ccc(Nc2nc(SCc3ccc(Cl)cc3)nc3ccccc23)cc1F	n
CC(C)(C)c1cc(/C=C(\C#N)C(N)=S)cc(C(C)(C)C)c1O	-74
COc1cc(-c2ncccc2C(F)(F)F)cc(OC)c1OC	n
Cn1cc(CN2CCC(C(O)(c3ccccc3)c3ccccc3)CC2)cn1	n
CC(C)N1C[C@H](NC(=O)c2cnccn2)C2OCCCC21 (some centres undefined)	n
